Measurements from PubChem BioAssay.
Records with an inconclusive call do not appear. Activity calls are given as the source filed them.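 Rule for the calls, unless noted: active = viability increase at or above a cutoff of the median across tested compounds plus 3 SD (cut at about 8.5% in these data, passing the limit was not always enough); inconclusive = some gains above the cutoff, reason not given; inactive = the rest.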

Legend:
[1] = reducers of endogenous Her2 protein level, primary screen, SKBR3 breast tumor cells, AlphaScreen, ATP viability (AID 461;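 active = Her2 level under about 52% in both replicate screens, with viability over 70% of control, limit read from the data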;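 for Her2 level: lower value means less Her2 protein in the cells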;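 for viability: percent of carrier control wells set as 100% viability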); conditions: 18-24 h, measured here: SKBR3 viability, ATP luminescence, at 10 µM
[2] = biological target: Receptor tyrosine-protein kinase erbB-2 (Homo sapiens) (UniProt P04626); test: as above; conditions: 18-24 h, at 10 µM, stronger effect = lower value
Chain of Receptor tyrosine-protein kinase erbB-2 (Homo sapiens) (P04626 whole entry, looked up): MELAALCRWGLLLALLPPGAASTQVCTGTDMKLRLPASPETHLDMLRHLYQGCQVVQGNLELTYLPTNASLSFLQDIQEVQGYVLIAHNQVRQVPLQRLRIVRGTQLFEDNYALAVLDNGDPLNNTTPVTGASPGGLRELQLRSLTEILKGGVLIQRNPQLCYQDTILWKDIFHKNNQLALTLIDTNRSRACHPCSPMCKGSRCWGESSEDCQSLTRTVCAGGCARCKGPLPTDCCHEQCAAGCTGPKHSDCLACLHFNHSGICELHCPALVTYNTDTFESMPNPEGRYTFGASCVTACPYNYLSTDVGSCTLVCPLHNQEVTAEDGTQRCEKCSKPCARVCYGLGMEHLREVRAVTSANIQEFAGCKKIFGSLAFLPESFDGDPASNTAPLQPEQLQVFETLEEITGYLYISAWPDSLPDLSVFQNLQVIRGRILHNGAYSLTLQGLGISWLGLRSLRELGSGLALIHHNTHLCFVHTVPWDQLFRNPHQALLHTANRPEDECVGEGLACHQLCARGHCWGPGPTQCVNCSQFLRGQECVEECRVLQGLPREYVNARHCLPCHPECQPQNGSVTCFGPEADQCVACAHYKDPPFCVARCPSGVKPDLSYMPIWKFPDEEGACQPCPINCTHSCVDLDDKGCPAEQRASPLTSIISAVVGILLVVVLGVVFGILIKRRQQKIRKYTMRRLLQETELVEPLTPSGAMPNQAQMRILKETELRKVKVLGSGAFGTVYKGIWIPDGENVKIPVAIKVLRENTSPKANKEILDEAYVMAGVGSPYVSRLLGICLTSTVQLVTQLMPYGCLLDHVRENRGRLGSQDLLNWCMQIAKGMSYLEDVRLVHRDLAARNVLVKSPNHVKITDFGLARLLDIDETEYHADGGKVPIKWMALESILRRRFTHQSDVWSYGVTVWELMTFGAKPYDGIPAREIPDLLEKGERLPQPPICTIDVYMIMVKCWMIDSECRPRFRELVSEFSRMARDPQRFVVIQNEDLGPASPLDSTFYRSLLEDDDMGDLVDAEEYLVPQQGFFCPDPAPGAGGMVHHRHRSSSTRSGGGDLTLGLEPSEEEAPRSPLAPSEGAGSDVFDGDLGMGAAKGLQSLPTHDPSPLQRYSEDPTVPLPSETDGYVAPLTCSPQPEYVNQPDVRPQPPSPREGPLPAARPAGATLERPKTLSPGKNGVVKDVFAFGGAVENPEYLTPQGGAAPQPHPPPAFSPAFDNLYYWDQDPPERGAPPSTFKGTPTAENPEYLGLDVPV

[3] = SK-BR-3 cell growth inhibitors, pilot screen, 24 h, human (AID 572;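 active = viability at or below 10% of carrier control in both of two separate runs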;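 note: compound exposure lasted between 18 and 24 h rather than exactly 24 h; 100% = carrier-treated control wells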); conditions: SK-BR-3 viability, CellTiter-Glo luminescence, at 10 µM, stronger effect = lower value
[4] = HUVEC growth inhibition – cell-based, human, primary screen (AID 575;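 active = viability at or below 30% in both replicate assays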;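 note: 100% = median of untreated cell wells with 0.1% DMSO on each plate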); conditions: HUVEC proliferation, CellTiter-Glo luminescence, 72 h; at 10 µM; stronger effect = lower value
[5] = growth inhibitors of H69AR lung tumor, primary screen, human, duplicate replicates (AID 580;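 active = viability at or under a set limit in both replicates, limit being median viability minus 3 SD, cut at about 48% in these data, passing the limit was not always enough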;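 note: 100% = mean luminescence of untreated wells and 0% = no signal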); conditions: H69AR lung tumor cells viability, ATP luminescence, 72 h; at 10 µM; stronger effect = lower value
[6] = reversal of MRP1-mediated doxorubicin resistance, pilot screen, H69AR cells, doxorubicin co-treatment (AID 601;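 active = viability loss from added drug above about 55%, and viability with drug at most 40%, in both replicates, limit read from the data, passing the limit was not always enough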); conditions: CellTiter-Glo, 72 h, at 10 µM; for differential viability (reversal): stronger effect = higher value
[7] = 384-well plate pilot, post-Golgi transport modulator project, inhibition of yeast transport mutant growth (AID 636; in the data active = inhibition above about 31%); conditions: absorbance 615 nm, about 18 h, stronger effect = higher value
[8] = growth suppression of yeast trafficking mutant, preliminary HTS, modulators of trafficking downstream of Golgi apparatus project, 1536-format plate, OD 615 nm (AID 637; in the data active = inhibition above about 30%); conditions: yeast transport mutant growth, absorbance 615 nm, 18 h; stronger effect = higher value
[9] = OD615 S. cerevisiae growth inhibition, permissive medium, pilot counter-assay, permissive growth control for S. cerevisiae lifespan shortening project (AID 705;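 active = growth inhibition above 25% in both replicates, a cutoff set 3 SD above the mean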); conditions: OD615, 24 h, at 10 µM, stronger effect = higher value
[10] = Restrictive medium S. cerevisiae growth inhibition, OD615, pilot screen of yeast lifespan reduction project, restrictive growth control (AID 706;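 active = growth inhibition above a set limit, 3 SD over mean compound inhibition, in both replicates, cut at about 43% in these data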;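 note: modified DeaD lifespan yeast strain shifted to restrictive glucose medium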); conditions: OD615, 48 h, at 10 µM, stronger effect = higher value
[11] = viability gain of MRP-1-high H69AR cells under doxorubicin, pilot screen, MRP-1 activator project, CellTiter-Glo, duplicate (AID 807); conditions: H69AR viability with doxorubicin, CellTiter-Glo luminescence; at 10 µM; stronger effect = higher value;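 note: compound pretreatment 18-22 h then 72 h combined with doxorubicin; 0% = doxorubicin alone and 100% = vehicle without doxorubicin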
[12] = growth suppression of beta-catenin knockout HCT116, pilot screen, human colon tumor cells (AID 823;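 active = cell viability at or below a set limit in both duplicate runs, the limit being the all-compound median minus 4 SD, cut at about 23% in these data, passing the limit was not always enough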;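 note: 0% = wells killed by 20 µM Hyamine and 100% = untreated DMSO cell wells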); conditions: CellTiter-Glo, 60 h, at 10 µM, stronger effect = lower value
[13] = growth suppression of PTEN-deleted HCT116, pilot screen, cell-based, HCT116 clonal line, CellTiter-Glo (AID 824;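 active = viability at or below 27.92% in each of two runs, the all-compound median minus 4 SD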;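 note: 0% = 20 µM Hyamine control and 100% = vehicle cell control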); conditions: 60 h, at 10 µM, stronger effect = lower value
[14] = inhibitors of the yeast RAM network, pilot screen, dse1pr::URA3 reporter, 5-FOA selection (AID 869;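 active = inhibition over a set limit, the all-compound mean plus 3 SD, in both replicate runs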;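 note: 0% = DMSO wells with no growth and 100% = 10 µM 1-NA-PP1 with full growth; RAM network block rescues cells from 5-FOA so hits raise OD615 growth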); conditions: S. cerevisiae dse1pr::URA3 5-FOA growth, OD615, 2 d; at 10 µM; stronger effect = higher value; strain carries analog-sensitive mutant Cbk1 kinase
[15] = RAM signaling pathway blockade in yeast – S. cerevisiae, Pdr1DBD-CYC8 efflux-inhibited sensitized strain, primary screen (AID 1298;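 active = RAM network inhibition above 8.4% in each of two replicates, 3 SD over the compound average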;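 note: 0% = DMSO untreated cells without growth and 100% = 10 µM 1-NA-PP1 full growth; higher means more yeast growth rescued from 5-FOA killing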); conditions: S. cerevisiae cbk1-as DSE1-URA3 strain, 5-FOA growth OD615, 2 d; at 50 µM; stronger effect = higher value
[16] = H69AR cells + 2 uM doxorubicin, measured here: viability with 2 uM doxorubicin, stronger effect = lower value
[17] = H69AR cells, compound alone cytotoxicity

| SMILES | viability [1] | Her2 level [2] | viability [3] | viability [4] | viability [5] | differential viability (reversal) ([6]; H69AR cells + 2 uM doxorubicin) | viability [6, 16] | viability [6, 17] | inhibition [7] | inhibition [8] | growth inhibition [9] | growth inhibition [10] | viability increase [11] | viability [12] | viability [13] | inhibition [14] | RAM network inhibition [15] |
| --- | --- | --- | --- | --- | --- | --- | --- | --- | --- | --- | --- | --- | --- | --- | --- | --- | --- |
| COc1cccc(C(=O)OCn2nnc3ccccc3c2=O)c1OC | 85.5% | 102% (inactive) | 85.5% (inactive) | 97.7% (inactive) | 86.9% (inactive) | -22% (inactive) | 109% | 86.9% | -2.67% (inactive) | -3.67% (inactive) | 8.45% (inactive) | 5.07% (inactive) | 0.09% (inactive) | 96.5% (inactive) | 99.9% (inactive) | 2.57% (inactive) | -0.62% (inactive) |
| CCN(CC)C(=O)Oc1ccc(NC(C)=O)cc1 | 88.5% | 108% (inactive) | 88.5% (inactive) | 97.4% (inactive) | 93.6% (inactive) | -0.975% (inactive) | 94.6% | 93.6% | 0.91% (inactive) | -6.33% (inactive) | -4.01% (inactive) | -12% (inactive) | -0.49% (inactive) | 105% (inactive) | 108% (inactive) | 1.06% (inactive) | 1.82% (inactive) |
| Cc1ccc(-n2c3c(cc(C(=O)NCCCN4CCOCC4)c2=O)C(=O)CC(C)(C)C3)cc1 | 109% | 110% (inactive) | 109% (inactive) | 87% (inactive) | 85% (inactive) | -13% (inactive) | 97.9% | 85% | 0.53% (inactive) | -3.67% (inactive) | -4.99% (inactive) | -4.07% (inactive) | -1.54% (inactive) | 101% (inactive) | 104% (inactive) | -0.26% (inactive) | 3.35% (inactive) |
| CC(C)(C)SCCNC(=O)CN1C(=O)c2ccccc2S1(=O)=O | 97% | 92.5% (inactive) | 97% (inactive) | 101% (inactive) | 106% (inactive) | 8.94% (inactive) | 97.4% | 106% | -4.67% (inactive) | 0.82% (inactive) | -13% (inactive) | -6.21% (inactive) | -0.57% (inactive) | 103% (inactive) | 99.8% (inactive) | 1.42% (inactive) | 4.44% (inactive) |
| CCCc1cc(=O)oc2c(C)c3occ(C)c3cc12 | 112% | 99.5% (inactive) | 112% (inactive) | 64.8% (inactive) | 98.2% (inactive) | 4.94% (inactive) | 93.3% | 98.2% | -0.68% (inactive) | -3.02% (inactive) | -2.79% (inactive) | 0.83% (inactive) | -4.59% (inactive) | 77.4% (inactive) | 79.5% (inactive) | 3.16% (inactive) | 3.02% (inactive) |
| COCCCNC(=O)CC1Oc2ccccc2NC1=O (stereo not drawn) | 86.5% | 100% (inactive) | 86.5% (inactive) | 111% (inactive) | 83.3% (inactive) | -5.41% (inactive) | 88.7% | 83.3% | -5.73% (inactive) | -2.83% (inactive) | -2.61% (inactive) | -1.36% (inactive) | 0.06% (inactive) | 97.6% (inactive) | 102% (inactive) | 1.65% (inactive) | 2.25% (inactive) |
| CC(=NCC1CCNCC1)C1=C(O)CC(C)(C)CC1=O | 79% | 95.5% (inactive) | 79% (inactive) | 107% (inactive) | 106% (inactive) | 13.4% (inactive) | 92.4% | 106% | -4.73% (inactive) | 2.3% (inactive) | 10% (inactive) | 5.17% (inactive) | -2.21% (inactive) | 91.2% (inactive) | 97.3% (inactive) | 0.485% (inactive) | -1.02% (inactive) |
| CC(C)NC(=O)c1ccc2c(c1)nnn2C | 94% | 84% (inactive) | 94% (inactive) | 87.6% (inactive) | 99.4% (inactive) | 0.56% (inactive) | 98.8% | 99.4% | -4.05% (inactive) | -4.92% (inactive) | -7.61% (inactive) | -12.3% (inactive) | 0.39% (inactive) | 106% (inactive) | 105% (inactive) | 2% (inactive) | 1.32% (inactive) |
| C(=N\c1c(-c2ccccc2)nc2n1CCS2)/c1ccccc1 | 102% | 104% (inactive) | 102% (inactive) | 85.9% (inactive) | 100% (inactive) | 10.5% (inactive) | 89.5% | 100% | -1.69% (inactive) | -6% (inactive) | 1.59% (inactive) | 40.4% (inactive) | -4.2% (inactive) | 84.8% (inactive) | 90.2% (inactive) | 0.675% (inactive) | 6.86% (inactive) |
